An excerpt weighted towards active compounds, which were near 0.95% of everything screened.
RE007 growth inh: less growth of the S. pombe RE007 Vpr strain; S. pombe RE007 Vpr strain, BacTiter-Glo ATP luminescence, 24 h; Potency, µM (series often up to 92.2 µM), for the others: top-dose activity change, negative = less growth, usual class: inhibitors; actives 0.21% (n = 360,000); AID 651644; active = well fitted falling curve with a large enough effect; note: nearly all actives have a fitted effect of over 50% in size
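Fission yeast RE007 carrying one integrated HIV-1 vpr copy, seeded at OD 0.01 in PMG+AL medium with 23 nL pinned compound. Grown 24 h at 30 degrees; viability read by BacTiter-Glo luminescence after 5 min.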
TbPYK inhibitor: inhibitors of Trypanosoma brucei pyruvate kinase; actives 0.12% (n = 410,000); Q57TT1; TbPYK enzyme, Kinase-Glo Plus ATP luminescence, 45 min; Potency, µM (doses to about 76.8 µM), for inactives: at the top dose activity, negative = inhibition, most hits filed as inhibitors; note: nearly all actives have a fitted effect of over 50% in size
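In this concentration-response screen, enzyme-free wells defined baseline while DMSO plates tracked drift. Each reaction combined TbPYK, substrate, compound and 130 uM ADP for 45 min at room temperature. Kinase-Glo Plus luminescence gave the signal.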
LmPK inh: LmPK (Leishmania mexicana) enzyme inhibition; Q27686; purified LmPK, Kinase-Glo ATP luminescence, 1 h; Potency, µM (doses to about 57.5 µM), inactives show top-dose activity change, negative = inhibition, most hits filed as inhibitors; actives 0.37% (n = 290,000); AID 1721
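In 50 mM imidazole pH 7.2 with 7 mM MgCl2, LmPK (0.1 nM) turned over PEP (0.5 mM) and ADP (0.1 mM) for 1 h at room temperature. Luciferase read-out of ATP.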
Giardia FBPA inh-1: Giardia lamblia aldolase inhibition | A8B2U2 | purified Giardia FBPA | Potency, µM (series often up to 59.6 µM), without a hit: at the highest dose activity, negative = inhibition, most hits filed as inhibitors | actives 0.71% (n = 290,000) | AID 2451; note: nearly all actives have a fitted effect of over 55% in size
Target sequence (A8B2U2 whole entry, looked up): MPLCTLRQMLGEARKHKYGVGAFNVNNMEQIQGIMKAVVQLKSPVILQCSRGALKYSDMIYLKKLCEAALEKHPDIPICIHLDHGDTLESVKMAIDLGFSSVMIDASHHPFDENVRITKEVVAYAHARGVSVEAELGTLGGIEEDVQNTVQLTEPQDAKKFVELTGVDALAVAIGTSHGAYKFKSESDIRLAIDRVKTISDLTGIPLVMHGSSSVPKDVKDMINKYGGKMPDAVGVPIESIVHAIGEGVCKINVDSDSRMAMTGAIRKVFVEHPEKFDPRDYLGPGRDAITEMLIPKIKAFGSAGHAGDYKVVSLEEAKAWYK
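40 nM FBPA preincubated 10 min at RT with compound (up to 57.5 uM final), then substrate plus GAPDH/TPI/NAD/arsenate coupling and diaphorase/resazurin added. Fluorescence read after 20 min at RT, 525/598 nm.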
Giardia growth: blocks growth of Giardia lamblia trophozoites; Potency, µM (highest dose often 57.5 µM), for the others: at the highest dose activity change, negative = inhibition, hits mostly inhibitors; actives 5% (n = 1,500); shares compounds with Giardia FBPA inh-1; Giardia lamblia trophozoite growth inhibition;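 note: trophozoites exposed to compound for 48 h at 37 °C; nearly all actives have a fitted effect of over 70% in size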
Mammalian tox: toxic to mammalian cells in Giardia aldolase counter-screen | shares compounds with Giardia FBPA inh-1 | mammalian cell viability counter-screen, qHTS | Potency, µM (titrated, usually from 57.5 µM), without a hit: top-dose viability change, negative = toxicity, usual class: inhibitors | actives 4% (n = 1,500) | AID 2786;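 note: Chinese hamster ovary cells used as mammalian cytotoxicity surrogate; viability measured as cellular ATP by luminescence; compound exposure lasted 48 h before reading; nearly all actives have a fitted effect of over 60% in size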
Giardia FBPA inh-2: confirmation of Giardia fructose-bisphosphate aldolase inhibitors. purified Giardia aldolase enzyme activity, qHTS. Potency, µM (series often up to 57.5 µM), for inactives: top-dose activity change, negative = inhibition, hits mostly inhibitors. shares compounds with Giardia FBPA inh-1. AID 2787. actives 5% (n = 1,500); note: nearly all actives have a fitted effect of over 45% in size
Rabbit FBPA inh: blocks rabbit muscle aldolase in Giardia aldolase selectivity test. AID 2794. shares compounds with Giardia FBPA inh-1. Rabbit muscle FBPA enzyme inhibition, selectivity counter-screen. actives 4% (n = 1,500). Potency, µM (titrated, usually from 57.5 µM), for inactives: at the highest dose activity, negative = inhibition, most hits filed as inhibitors; note: nearly all actives have a fitted effect of over 60% in size
GAPDH coupling: counter-screen for Giardia aldolase inhibitors: GAPDH coupling enzyme. shares compounds with Giardia FBPA inh-1. GAPDH coupling enzyme counterscreen, biochemical, qHTS. Potency, µM (titrated, usually from 57.5 µM), inactives show at the top dose activity change, negative = inhibition, usual class: inhibitors. actives 6% (n = 1,500). AID 2795; note: nearly all actives have a fitted effect of over 55% in size
* hit, by the source's call; [ ] = another dose, or the depositor's remark. Unless noted, calls come from the whole dose curve; as a rule, active = well fitted curve in the direction sought with a large enough effect; inconclusive = small, poorly fitted or top-dose-only effect, or another doubt; inactive = no such curve, though single readings can be large; an effect the other way counts as inactive or inconclusive. % is set by controls: 0 for no effect and ±100 for the full control effect; potency is the fitted concentration of half-maximal effect.

For Nc1nc(O)c(N=Nc2ccc(S(N)(=O)=O)cc2)c(=O)[nH]1 the results were RE007 growth inh 7.8%, TbPYK inhibitor 4.7%, LmPK inh -0.5% and Giardia FBPA inh-1 4.4%.
`COc1ccc(Br)cc1CN1CCN(C(=O)c2ccc(F)cc2)CC1` gave RE007 growth inh -12.5%, TbPYK inhibitor -7.0%, LmPK inh 0.6%, Giardia FBPA inh-1 15.8µM*, Giardia growth 4.5%, Mammalian tox -11.2%, Giardia FBPA inh-2 5.1%, Rabbit FBPA inh 12.4% and GAPDH coupling -6.9%.
Screening CCOC(=O)/C(C)=N/Nc1nc(-c2ccc(NC(C)=O)cc2)cs1 returned RE007 growth inh -13.6%, TbPYK inhibitor -9.9%, LmPK inh -4.5% and Giardia FBPA inh-1 inconclusive.
Screening O=[N+]([O-])c1ccccc1CN1CCN(Cc2c[nH]c3ccccc23)CC1 returned RE007 growth inh 5.2%, TbPYK inhibitor 20.4%, LmPK inh 9.9%, Giardia FBPA inh-1 19.9µM*, Giardia growth 5.0%[10.4 µM], Mammalian tox -23.1%, Giardia FBPA inh-2 0.8%, Rabbit FBPA inh 3.4% and GAPDH coupling 5.5%.
Screening Cc1cc(=O)[nH]c(N/N=C/c2sccc2C)n1 returned RE007 growth inh 7.8%, TbPYK inhibitor 1.9%, LmPK inh inconclusive and Giardia FBPA inh-1 7.6%.
Screening O=C(O)c1cc2nccc(-c3ccc(F)cc3)n2n1 returned RE007 growth inh -19.0%, TbPYK inhibitor -3.1%, LmPK inh -1.8%, Giardia FBPA inh-1 17.7µM*, Giardia growth 22.8%, Mammalian tox -2.4%, Giardia FBPA inh-2 13.0%, Rabbit FBPA inh 10.7% and GAPDH coupling 6.1%.
Screening Cc1cc(-n2c(=O)[nH]c(=O)n(C)c2=O)ccc1Oc1ccc(S(=O)(=O)C(F)(F)F)cc1 returned TbPYK inhibitor -8.0%.
C=C1/C(=C/C=C2\CCCC3(C)[C@@H]([C@H](C)/C=C/C=C/C(O)(CC)CC)CC[C@@H]23)C[C@@H](O)C[C@@H]1O (stereo partly specified) was read as TbPYK inhibitor -1.4%.
`O=[N+]([O-])c1ccc(Cl)c(S(=O)(=O)Nc2cccc(-c3ccc(N4CCCC4)nn3)c2)c1` gave RE007 growth inh -14.3% and TbPYK inhibitor -2.6%.
Cc1ccc(-n2c(CC#N)n[nH]c2=S)c(C)c1 was read as RE007 growth inh -3.1%, TbPYK inhibitor inconclusive, LmPK inh inconclusive and Giardia FBPA inh-1 inconclusive.
For COc1ccc(-c2cc(-c3ccco3)[nH]c(=O)c2C#N)cc1OC the results were RE007 growth inh 6.3%, TbPYK inhibitor 3.3%, LmPK inh 4.3%, Giardia FBPA inh-1 15.8µM*, Giardia growth 19.0%, Mammalian tox -13.7%, Giardia FBPA inh-2 -15.1%, Rabbit FBPA inh -10.7% and GAPDH coupling -4.4%.
For CCn1ncc(-c2ccnc3cc(C(=O)O)nn23)c1C the results were RE007 growth inh -22.9%, TbPYK inhibitor 1.8%, LmPK inh -6.3%, Giardia FBPA inh-1 15.8µM*, Giardia growth 22.9%, Mammalian tox 24.8%, Giardia FBPA inh-2 -2.1%, Rabbit FBPA inh -3.5% and GAPDH coupling -1.5%.
For CCOC(=O)C(C#N)=C1CCN(Cc2ccccc2)CC1 the results were TbPYK inhibitor 2.2%, LmPK inh 0.0% and Giardia FBPA inh-1 -28.3%.
For COc1ccc(-n2c(COc3ccc(C)cc3)n[nH]c2=S)cc1 the results were RE007 growth inh 4.0%, TbPYK inhibitor inconclusive, LmPK inh -12.0% and Giardia FBPA inh-1 inconclusive.
